Source: PubChem
Most compounds without a hit are left out; they make up all but 2.9% or so of the library.
S2 tox = reduces viability in counter-screen for ATXN expression inhibitors | S2 cells (HEK-293 line with an ATXN2-luciferase reporter) viability, CellTiter-Fluor protease fluorescence, 24 h | 400,000 tested, 0.49% active | AID 651635 | Potency, µM (series often up to 56.7 µM), hits mostly cytotoxic; further: nearly all actives have a fitted effect of over 40% in size
Nrf2 ARE act = activates Nrf2 signaling; Potency, µM (highest dose often 46.1 µM), for the others: top-dose activation, most hits filed as activators; 410,000 tested, 0.31% active; AREc32 ARE-luciferase reporter (MCF7-derived line), luminescence, 24 h; further: % of control where 0% means no effect; nearly all actives have a fitted effect of over 65% in size
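Steps: seed AREc32_Fluc cells (1000/well, 5% FBS OPTI-MEM); incubate overnight at 37 deg C; add 23 nL compound; incubate 24 hr; add Steady-Glo; hold 30 min RT; read luminescence.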
ATXN2 expr inh = reduces ATXN2 reporter expression in HEK-293 cells; HEK-293 ATXN2-luciferase reporter, luminescence, 24 h; 360,000 tested, 0.72% active; Potency, µM (top dose mostly 57 µM), for inactives: top-dose activity change, negative = inhibition, hits mostly inhibitors; further: on the % scale 0 is the no-effect control and ±100 the full control effect; nearly all actives have a fitted effect of over 55% in size
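ATXN2-luciferase reporter cells (luciferase flanked by upstream and downstream ATXN2 gene portions) were treated 24 h at 37 °C with compounds at up to 57 uM. SteadyGlo luminescence gave expression; GF-AFC fluorescence gave viability.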
A549 tox-1 = kills or reduces viability of A549 cells in Nrf2 counter-screen; 390,000 tested, 0.16% active; A549 ARE-Fluc cells, CellTiter-Fluor viability, 18-24 h; Potency, µM (doses to about 46 µM), without a hit: at the highest dose activity change, negative = cytotoxicity, usual class: inhibitors; further: on the % scale 0 is the no-effect control and ±100 the full control effect
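Cytotoxicity counterscreen: CellTiter-Fluor fluorescence was measured in A549 ARE_Fluc cells after 18-24 h of compound exposure in a concentration series. The subsequent BugLite luminescent read reports ARE-luciferase activity.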
Nrf2 block = blocks Nrf2 signaling; 360,000 tested, 2.1% active; Potency, µM (titrated, usually from 46 µM), without a hit: at the top dose activity change, negative = inhibition, usual class: inhibitors; A549 ARE-Fluc reporter, luciferase luminescence, 18-24 h; further: on the % scale 0 is the no-effect control and ±100 the full control effect; nearly all actives have a fitted effect of over 60% in size
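Nrf2 activity is the BugLite luminescence, read 15 min after reagent at room temperature, following CellTiter-Fluor cytotoxicity readout (30 min, 37C). Compound titrations were applied for 18-24 h to 5000 A549 ARE_Fluc cells/well in 5% FBS OPTI-MEM.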
FLuc enzyme inh = blocks purified firefly luciferase in Nrf2 counterscreen | shares compounds with Nrf2 block | purified firefly luciferase, luminescence inhibition | Potency, µM (top dose mostly 57.5 µM), inactives show top-dose activity change, negative = inhibition, hits mostly inhibitors | 1,400 tested, 4% active | AID 720522; further: on the % scale 0 is the no-effect control and ±100 the full control effect; nearly all actives have a fitted effect of over 65% in size
Target sequence (P08659 whole entry, looked up): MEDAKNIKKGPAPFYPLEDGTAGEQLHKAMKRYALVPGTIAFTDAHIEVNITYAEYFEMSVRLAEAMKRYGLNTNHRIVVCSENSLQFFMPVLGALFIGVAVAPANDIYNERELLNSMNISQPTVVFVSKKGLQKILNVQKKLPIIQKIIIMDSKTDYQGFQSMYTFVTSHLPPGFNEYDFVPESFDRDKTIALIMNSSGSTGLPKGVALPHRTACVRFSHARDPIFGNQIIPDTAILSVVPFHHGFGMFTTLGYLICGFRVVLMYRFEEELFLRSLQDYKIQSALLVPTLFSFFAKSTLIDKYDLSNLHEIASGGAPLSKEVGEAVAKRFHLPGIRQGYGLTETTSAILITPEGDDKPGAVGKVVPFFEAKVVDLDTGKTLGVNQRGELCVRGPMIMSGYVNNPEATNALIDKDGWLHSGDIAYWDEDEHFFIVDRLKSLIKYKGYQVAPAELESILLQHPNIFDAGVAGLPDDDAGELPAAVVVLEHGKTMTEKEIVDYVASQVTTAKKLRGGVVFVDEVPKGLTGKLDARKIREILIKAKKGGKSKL
A549 tox-2 = counter-screen for Nrf2 inhibitors: cytotoxicity in A549 ARE cells | shares compounds with Nrf2 block | A549 ARE-Fluc cells, cytotoxicity counterscreen | Potency, µM (doses to about 46.1 µM), inactives show top-dose activity change, negative = cytotoxicity, actives largely listed as inhibitors | 1,400 tested, 2% active | AID 720523;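 further: cells exposed to compounds for 18 to 24 hours; on the % scale 0 is the no-effect control and ±100 the full control effect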
Nrf2 ARE inh = Nrf2 inhibition confirmed, A549 ARE-luciferase | A549 ARE-firefly luciferase reporter, luminescence | Potency, µM (series often up to 46.1 µM), for the others: at the top dose activity change, negative = inhibition, actives largely listed as inhibitors | 1,400 tested, 74% active | shares compounds with Nrf2 block; further: on the % scale 0 is the no-effect control and ±100 the full control effect; nearly all actives have a fitted effect of over 65% in size
* marks the source's active call; other numbers are inactive results; i = inactive; ? = inconclusive; nt = no result given; [ ] = another dose, or the depositor's remark. The call rests on the fitted dose curve; in most records, active means well fitted curve in the direction sought with a large enough effect; inconclusive means small, poorly fitted or top-dose-only effect, or another doubt; inactive means no such curve, though single readings can be large; an effect the other way counts as inactive or inconclusive. Potency means the concentration at half of the fitted maximal effect.

SMILES	S2 tox	Nrf2 ARE act	ATXN2 expr inh	A549 tox-1	Nrf2 block	FLuc enzyme inh	A549 tox-2	Nrf2 ARE inh
COc1ccc(CCn2nnc(-c3ccc(NC(C)=O)c(Cl)c3)n2)cc1	i	-1%	-5%	-5%	-7%	nt	nt	nt
COc1ccc(NC(=O)c2ccc(Cl)c(S(=O)(=O)N3CC(C)OC(C)C3)c2)cn1 (stereo not drawn)	i	3%	nt	-5%	2.6µM*	1%	-7%	7.3µM*
COc1ccc(F)cc1-c1cc(C(=O)Nc2cccnc2)[nH]n1	i	5%	51%	nt	nt	nt	nt	nt
O=C(Oc1cccnc1)c1ccc([N+](=O)[O-])cc1Cl	i	-1%	-10%	5%	1µM*	4%	?	nt
O=C(Nc1ccc(S(=O)(=O)Nc2ccc(F)cc2)cc1)c1ccc(CN2CCOCC2)cc1	i	4%	-24%	-18%	3.7µM*	-4%	-8%	nt
Cc1ccc(S(=O)(=O)N(C)/N=C2/C(=O)N(CC(=O)O)c3ccccc32)cc1	i	0%	4%	-7%	3%	nt	nt	nt
CSc1nc(C)cc(Nc2cccc(C(=O)O)c2)n1	i	4%	3%	1%	9%	nt	nt	nt
CC(C)c1ccccc1NC(=O)COC(=O)Cc1ccsc1	i	1%	0%	-1%	0%	nt	nt	nt
COc1ccc(CCn2c(-c3cccc([N+](=O)[O-])c3)nc3nc4ccccc4nc32)cc1OC	i	0%	-5%	2%	0%	nt	nt	nt
CCN(CC)C(=O)c1sc2nc(-c3ccccn3)[nH]c(=O)c2c1C	i	3%	16%	3%	-7%	nt	nt	nt
COc1ccc(C(=O)N/N=C(\c2ccccc2)c2ccccn2)cc1	10µM*	18%	3.2µM*	?	8.2µM*	2%	0%	?
COc1ccc(OCC(=O)OCC(=O)NC2CCCCC2C)cc1 (stereo not drawn)	nt	-1%	nt	2%	0%	nt	nt	nt
Cc1ncoc1C(=O)NC1CCCc2c1cnn2-c1ccc(C(C)(C)C)cc1 (stereo not drawn)	i	0%	?	?	2.3µM*	?	-6%	5.2µM*
CCC[n+]1c(/C=C/c2c(OC)cc(OC)cc2OC)ccc2ccccc21	nt	nt	nt	nt	nt	-2%	7.3µM*	2.3µM*
Cc1ccc(C)c(N2CCN(C(=O)CCS(=O)(=O)c3ccc4c(c3)NC(=O)C(C)S4)CC2)c1 (stereo not drawn)	i	0%	nt	-1%	6.5µM*	1%	-15%	6.5µM*
O=C(Nc1ccc(NC(=O)c2cccs2)cc1)c1cccs1	i	0%	0%	-23%	-15%	nt	nt	nt
CCn1c(/C(C#N)=C/c2ccccc2Cl)nc2ccccc21	i	?	10%	0%	nt	nt	nt	nt
C=CCn1c(SCc2c(C)noc2C)nc2sc3c(c2c1=O)CCCC3	i	-1%	-31%	?	9.2µM*	-1%	-14%	?
CCc1cc(C(=O)NC2CCCc3c2cnn3-c2cccc(C)c2C)n(C)n1 (stereo not drawn)	i	1%	-16%	?	0.18µM*	1%	-3%	0.082µM*
O=C(Nc1cccn(Cc2c(Cl)cccc2Cl)c1=O)c1ccccc1Cl	i	-1%	-20%	-26%	1.5µM*	-25%	1%	9.2µM*
CCOC(=O)c1cnc(Nc2nc3ccccc3o2)nc1CSc1nnc(C)s1	i	1%	-7%	?	?	nt	nt	nt
CC1CCC(C(C)C)C(OC(=O)Cn2c(-c3ccccc3)[n+](C)c3ccccc32)C1 (stereo not drawn)	?	2%	?	?	3.7µM*	0%	?	2.1µM*
O=C(NN=C(c1ccccc1)c1ccccn1)c1ccccc1	?	?	4µM*	?	5.2µM*	-25%	6.5µM*	nt
CCOC(=O)Cc1csc(N/N=C/c2cccc([N+](=O)[O-])c2)n1	i	0%	-5%	-1%	-12%	nt	nt	nt
Cc1ccc(N(C)S(=O)(=O)c2ccc3c(c2)CC(C)N3C(=O)C2CC2)cc1 (stereo not drawn)	i	-1%	-15%	6%	-10%	nt	nt	nt
SMILES	S2 tox	Nrf2 ARE act	ATXN2 expr inh	A549 tox-1	Nrf2 block	FLuc enzyme inh	A549 tox-2	Nrf2 ARE inh
CCCC(=O)Nc1nc(C)c(-c2csc(Nc3ccc(Cl)cc3)n2)s1	i	9%	-18%	?	7.3µM*	17µM*	-17%	?
CCCn1c2c(c(=N)c3c1CCC3)CCCC2	i	0%	-17%	4%	?	nt	nt	nt
COc1ccccc1CNC(=O)CCc1c(C)nc2cc(-c3ccc(Cl)cc3)nn2c1C	i	-3%	-18%	2%	-15%	nt	nt	nt
CCN(CC)S(=O)(=O)c1cc(NC(=O)Cc2ccc(S(=O)(=O)N3CCOCC3)s2)ccc1Cl	i	0%	?	?	1.3µM*	-12%	-24%	6.5µM*
CCn1ncc(/C=C/C(=O)Nc2c(C)nn(Cc3ccc(Cl)cc3Cl)c2C)c1C	?	8%	?	?	5.8µM*	-10%	-23%	nt
COc1cccc2c1C(=O)c1c(O)c3c(c(O)c1C2=O)CC(O)(C(=O)CO)CC3OC1CC(N(C)C)C(O)C(C)O1 (stereo not drawn)	nt	-2%	?	?	0.46µM*	?	?	0.26µM*
COc1ccc(NS(=O)(=O)c2ccc(N3CCOCC3)c(N)c2)cc1	i	-1%	?	-17%	3.3µM*	-2%	0%	4.1µM*
COc1ccc(-c2cncnc2N)cc1OC	?	-1%	nt	nt	nt	nt	nt	nt
CC(C)(C)n1ncc2c(=O)n(Cc3cccc(Cl)c3)cnc21	i	1%	-22%	4%	-18%	nt	nt	nt
COc1ccc(S(=O)(=O)N2CCCCC2)cc1N(C)S(=O)(=O)c1ccccc1	i	0%	-10%	13%	-6%	nt	nt	nt
CC(=O)C1CCC2C3CCC4=CC(=O)CCC4(C)C3(F)C(O)CC12C (stereo not drawn)	i	0%	0%	-3%	0.92µM*	2%	-1%	2.1µM*
CN(C(=O)c1cccc(NC(=O)Cc2ccc(NC(=O)C3CCCN(C(=O)C4CCCCC4)C3)cc2)c1)C1CCC1 (stereo not drawn)	i	5%	-8%	13%	-28%	nt	nt	nt
Cc1cc(C(=O)NC2CCCc3c2cnn3-c2ccc(C)c(C)c2)n(C)n1 (stereo not drawn)	i	-1%	-26%	-21%	0.21µM*	-7%	-11%	0.023µM*
COC(=O)c1cc2sccc2n1CC(=O)N(C)c1ccccc1	?	0%	nt	-4%	-9%	nt	nt	nt
